# Whole data set: some 33,000 sequences, median “E-score (-0.5 to 0.5)” near -0.013, cut for the highest 2% near 0.3. What follows is part of a selection rich in the highest values, with near analogues and random picks from the rest.
# Biological target: T1, Msn1 (UniProt P22148)
# T1 sequence: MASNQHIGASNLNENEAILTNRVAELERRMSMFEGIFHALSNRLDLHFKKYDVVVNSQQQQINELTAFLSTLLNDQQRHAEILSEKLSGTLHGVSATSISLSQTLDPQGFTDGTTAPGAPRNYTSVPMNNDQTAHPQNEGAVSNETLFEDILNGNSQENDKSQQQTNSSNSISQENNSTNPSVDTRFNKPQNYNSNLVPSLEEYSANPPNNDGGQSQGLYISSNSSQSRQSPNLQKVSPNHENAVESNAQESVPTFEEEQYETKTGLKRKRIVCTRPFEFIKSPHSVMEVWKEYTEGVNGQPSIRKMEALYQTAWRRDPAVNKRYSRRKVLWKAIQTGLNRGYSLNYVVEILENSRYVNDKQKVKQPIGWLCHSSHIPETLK
# Test: PBM E-score (8-mer binding enrichment) (E-score (-0.5 to 0.5)); higher = stronger / more preferred TF binding
# Conditions: protein concentration: 200 nM; construct: GST-full length
# Procedure, shortened: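 For each ungapped eight-base word taken together with its reverse complement, the Universal PBM Analysis Suite assigned an E-score. Binding data came from GST-tagged yeast transcription factors, applied at about 100-200 nM, on universal all-10-mer Agilent arrays made double-stranded by primer extension. Fluorescent anti-GST marked bound protein, and scans were normalised with masliner.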
row,Sequence,PBM E-score
1,GCTAGGAC,0.267
2,ATAAGTCC,0.422
3,ACGATAGT,0.0402
4,AGATTAAA,0.309
5,AGCGAATG,-0.207
6,CGCCAAGA,-0.142
7,ATGTACAT,0.324
8,ATGACACA,0.287
9,CCAATTCC,0.0443
10,AGACAAAG,0.364
11,AAAATTGC,0.054
12,GTACGAAA,0.249
13,CCCGGACG,-0.156
14,AACTTGAG,-0.212
15,AAGTACAA,0.306
16,ATAGAGCG,-0.0637
17,AGGTTAAC,-0.0876
18,TAAGGAGA,-0.255
19,CATGGACC,-0.0789
20,CAAGCGTA,-0.0459
21,CTGTCTAA,0.111
22,CCGACAAA,0.42

row,Sequence,PBM E-score
1,CTTGTCGA,0.0891
2,GACATTAC,0.442
3,CTATTGTC,0.288
4,GATGTATA,-0.11
5,CGATTGTA,0.088
6,AGAAAACT,0.116
7,AATCTGGT,0.0578
8,GCCGTCGC,-0.0331
9,ATGACATA,0.417
10,ATTAGTCG,0.16
11,AAGGTCCG,-0.0417
12,GATGTCTA,0.239
13,GGAGCGAA,0.0407
14,TGTACACA,0.279
15,ATAGGTAC,0.199
16,ATCGGACA,0.369
17,ACACGGAA,0.166
18,CGGACATA,0.469
19,GCACCTTA,0.00327
20,AACCACGT,-0.0931
21,CTCTTGTC,0.339
22,CGTCTAAA,-0.0424

row,Sequence,PBM E-score
1,CACAAGCC,-0.139
2,GATCCTTA,-0.107
3,CACCCTAA,-0.141
4,TACACATA,0.0567
5,CCATTTAC,0.0112
6,GAGAGACA,0.246
7,CGAGTGCG,0.0204
8,CTGGAGTC,-0.182
9,AGGACAGC,0.078
10,TGGGGACA,0.433
11,ACGAATCA,0.13
12,CAATGAAA,0.0415
13,AAGACATT,0.414
14,AAGTTGTC,0.298
15,ACGGACAA,0.474
16,CGCTAGGA,-0.0538
17,CTGACAAC,0.108
18,GGTGCGGA,-0.047
19,GACAAAAC,0.451
20,GAGACAAC,0.203
21,ACTGTCTA,0.022
22,GATGACAA,0.336

row,Sequence,PBM E-score
1,CTTCACTA,-0.0698
2,CCGGGACA,0.457
3,GAGGGCCA,-0.104
4,CTAGTACC,-0.0261
5,CTTGTGTC,0.304
6,ACGAGACA,0.275
7,GAAGACCA,-0.102
8,AATACCCA,-0.0704
9,TGACATAA,0.364
10,AAGACAGT,0.0956
11,GAAATCTA,-0.139
12,TGACACAA,0.183
13,AGTGTCTC,0.0356
14,TAGGGTGA,-0.1
15,CCAAATGC,-0.0167
16,ACAGGACA,0.421
17,GTAAAGTA,0.0255
18,GGTCCGGA,0.216
19,AAGGATTG,0.191
20,CGACAACC,0.0461
21,GGTGGAGA,-0.396
